The campaign covered roughly 2,300 compounds. About 1,000 (43%) were called active. How the calls were made is not given here. So high a share suggests a set chosen from earlier hits. The list shows a part of the results. A call without a number means that no potency is given here. Potency and affinity values are given separately.
test: PhoP regulon inhibitor project modified counter assay, GFP fluorescence readout, dose response (AID 1985); conditions: S. Typhi, 4 h; series mostly up to 150 µM

SMILES | outcome
CCN(CC)/C(N)=N/c1nc(C)cc(C)n1 | inactive
c1ccc(-c2nnc(-c3c[nH]c4ccccc34)nc2-c2ccccc2)cc1 | inactive
COC(=O)c1ccc(S(=O)(=O)N2CCC(c3nc4ccccc4o3)CC2)cc1 | inactive
Cc1cc(N2CCN(C3CCCCC3)CC2)nc2cccc(O)c12 | inactive
O=C(CN1C2=NCCCN2c2ccccc21)c1ccc2c(c1)OCO2 | inactive
O=C(CN1C2=NCCCN2c2ccccc21)c1ccc([N+](=O)[O-])cc1 | inactive
CC(C)N=C1NN=C(c2ccc(F)cc2)CS1 | inactive
Cn1cc(S(=O)(=O)NCC2CCCO2)c(=O)n(C)c1=O (stereo not given) | inactive
COc1ccc(Nc2nnc(SCC3CCCO3)s2)cc1 (stereo not given) | inactive
COc1ccc(Cn2c(=N)c(C(=O)NCC3CCCO3)cc3c(=O)n4ccccc4nc32)cc1 (stereo not given) | inactive
COc1ccc(CCn2c(=N)c(C(=O)NCC3CCCO3)cc3c(=O)n4ccccc4nc32)cc1 (stereo not given) | inactive
COc1ccc(Nc2nc(NCC3CCCO3)c3ccccc3n2)c(OC)c1 (stereo not given) | inactive
Cc1cccn2c(=O)c3cc(C(=O)NCC4CCCO4)c(=N)n(C4CCCC4)c3nc12 (stereo not given) | inactive
COc1ccccc1Nc1nc(NCC2CCCO2)c2ccccc2n1 (stereo not given) | inactive
CCN(CC)S(=O)(=O)c1cc(NC(=O)C2Cc3ccccc3C(=O)O2)ccc1C (stereo not given) | inactive
O=C1CSC(=S)N1c1cccnc1 | inactive
O=C1c2ccc3c4c(ccc(c24)C(=O)N1c1cccc(O)c1)C(=O)N(c1cccc(O)c1)C3=O | inactive
Cc1cccc(N2C(=O)CS/C2=N\NC(=O)c2ccc(Br)cc2)c1C | inactive
Cc1c(C(=O)O)sc(=S)n1-c1ccc(Cl)cc1 | inactive
Cc1nn(C)c(C)c1NC(=O)c1ccc(S(=O)(=O)N(C)C)cc1 | inactive
COc1ccc(CCNC(=O)Cn2c(=O)n(CC3CCCO3)c(=O)c3ccccc32)cc1OC (stereo not given) | inactive
O=C(CSCc1ccccc1)Nc1cccc(C(=O)Nc2ccc(C(=O)O)cc2)c1 | inactive
O=C(Nc1ccc(F)cc1)c1ccc2snnc2c1 | inactive
CC(C)[C@@H](C(=O)NC1CCCC1)N1C(=O)N2CCc3c([nH]c4ccccc34)[C@@]2(C)C1=O | inactive

SMILES | outcome
[O-][n+]1onc2c1CCc1[nH]c(-c3ccccc3)nc1-2 | inactive
COc1ccc(C(=O)Oc2ccc(/C=N/O)cc2)cc1 | inactive
COc1ccc(NC(=O)C(Cc2ccccc2)n2cccc2)cc1 (stereo not given) | inactive
COc1cc(/C=C/C(=O)O)cc2c1OCCO2 | inactive
CC(=O)c1cc(O)c2ccccc2c1O | inactive
O=C(Cn1c(=O)oc2cc(S(=O)(=O)N3CCCC3)ccc21)N1CCN(c2ccccc2F)CC1 | inactive
CCN1CCN(C(=O)Nc2ccc(Cc3ccc(NC(=O)N4CCN(CC)CC4)cc3)cc2)CC1 | inactive
CN1CCCN(S(=O)(=O)c2ccc3c(c2)OCCO3)CC1 | inactive
CCOC(=O)N1CCN(C(=S)NC(=O)c2ccc(Br)cc2)CC1 | inactive
O=C(Nc1ccc(Cl)cc1)N1CCCN(Cc2ccccc2F)C1 | inactive
Cc1oc2c(O)c(O)ccc2c(=O)c1-c1ccccc1 | inactive
CCN(CC)S(=O)(=O)c1ccc(N2CCOCC2)c(C(=O)O)c1 | inactive
CCCC(=O)N1CCN(c2ccc(NC(=S)NC(=O)c3cccc(C)c3)cc2)CC1 | inactive
CCCNC(=O)C1CCN(c2ccc(S(=O)(=O)N3CCOCC3)cc2Cl)CC1 | inactive
CCOc1ccc2nc(NC(=O)C3=NNC(=O)CC3)sc2c1 | inactive
Cc1ccccc1Oc1ccc(Oc2ccccc2C)nn1 | inactive
Cc1ccc(NC(=O)CCNC(=O)c2ccccc2)cc1F | inactive
CC(=O)c1cccc(NC(=O)CCC2CCCC2)c1 | inactive
COCC1CCCN(Cc2cn[nH]c2-c2cc3ccccc3o2)C1 (stereo not given) | inactive
O=C(c1ccc2c3c(cccc13)CC2)C1CCCN(Cc2ncc[nH]2)C1 (stereo not given) | inactive
COc1ccccc1NC(=O)CSC1CC(=O)N(c2ccc3c(c2)OCO3)C1=O (stereo not given) | inactive
NS(=O)(=O)c1ccc(CCNS(=O)(=O)c2cccc(C(=O)O)c2)cc1 | inactive
COc1cccc(C(=O)CC(=O)C(=O)Nc2cc(OC)c(OC)c(OC)c2)c1 | inactive
Cc1ccc(/C=C2\SC(=S)N(c3cccnc3)C2=O)o1 | inactive

SMILES | outcome
COc1ccc(OC)c(NC(=O)CSc2nnc3ccc(-c4ccncc4)nn23)c1 | inactive
Cn1c(CN2CCCCC2)nc2cc(NS(=O)(=O)c3ccc(Cl)cc3)ccc21 | inactive
CCOC(=O)C1=C(C)NC(=O)NC1c1ccc(NC(C)=O)cc1 (stereo not given) | inactive
COC(=O)CNC(=O)c1ccc(=O)oc1 | inactive
CN1CCCN(C(=O)COc2ccc(F)cc2Cl)CC1 | inactive
CN1CCC(=C2c3ccccc3C=Cc3ccccc32)CC1 | inactive
CN1CCN(c2ccc(C(=O)c3cn(-c4ccc(F)c(Cl)c4)nn3)cc2)CC1 | inactive
CCn1c(-c2ccncc2)n[nH]c1=S | inactive
COc1cc(C)c(Cl)cc1S(=O)(=O)n1cnc(C)c1 | inactive
Cn1c(=NC(=O)COc2ccccc2)sc2cccc(F)c21 | inactive
O=[N+]([O-])c1ccc(O)c2ncccc12 | inactive
C#CC(=O)N(c1cccc(OC)c1)C(C(=O)NC1CCCC1)c1cccs1 (stereo not given) | inactive
CCN(CC)CCSc1nnc2c3ccccc3n(Cc3ccccc3)c2n1 | inactive
C=CCn1c(C)cc(C(=O)CSc2n[nH]c(N)n2)c1C | inactive
O=[N+]([O-])c1ccc(N2CCNCC2)cc1NCc1cccnc1 | inactive
Cc1nc2scc(C)n2c(=O)c1S(=O)(=O)N1CCN(c2cccc(C(F)(F)F)c2)CC1 | inactive
COc1nnc(-c2ccc(N3CCOCC3)c(NC(=O)c3ccc(C)cc3)c2)c2ccccc12 | inactive
CN(C)CCCN(C(=O)c1cc2cc([N+](=O)[O-])ccc2s1)c1nc2cc3c(cc2s1)OCCO3 | inactive
CCSC1=NCN(CCCC(=O)O)CN1 | inactive
COc1cc(C(=O)N/N=C/c2coc3ccccc3c2=O)cc(OC)c1OC | inactive
CC(C)C(c1nnnn1Cc1ccccc1)N(CCCO)Cc1cc2cc3c(cc2[nH]c1=O)OCO3 (stereo not given) | inactive
CC(C)Cc1nc(N2CCOCC2)c(C#N)c2c1COC(C)(C)C2 | inactive

Source: PubChem BioAssay AID1985 (Southern Research Specialized Biocontainment Screening …, 2009)
